# In PubChem BioAssay AID1345085 (National Center for Advancing Translational Sciences (NCATS), 2018):
# Results filed as inconclusive are left out. Unmarked numbers belong to inactive results. Calls of active or inactive are those of the source. Calls follow the shape of the dose curve; as a rule, active = well fitted cell-killing curve with a large enough effect; inconclusive = small, poorly fitted or top-dose-only effect, or effect the other way; inactive = no such curve, though single readings can be large or run the other way.
# System: Hek293T
# Experiment: Confirmatory qHTS for gynecologic anti-cancer compounds from libraries of approved drugs and bioactive compounds; also: nearly all actives have a fitted effect of over 55% in size
# Settings: gynecologic cancer cell panel viability, ATPlite luminescence, 48 h; series mostly up to 57.6 µM
# Summary of the method: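 ATPlite luminescence read-out of cell viability; IC50 from 11-point 1:3 titrations, 57.5 uM to 0.977 nM, 48 h compound exposure at 37 C, 5% CO2. Cells seeded at 1,000/well 16 h before dosing.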
# % is scaled to controls: 0 for no effect and ±100 for the full control effect; potency is read from the fitted curve at half-maximal effect.
Compound,Potency,"activity change, negative = viability loss"
Cc1ccc(C(=O)Nc2ccc(Oc3cc4cnn(C)c4cc3-c3cn[nH]c3)c(F)c2)c(=O)n1-c1ccc(F)cc1,1930 nM (active),
NC(=O)c1ccc2nc(-c3ccc(Oc4ccc(Cl)cc4)cc3)[nH]c2c1,21.7 nM (active),
CN1CCCC(n2nc(Cc3ccc(Cl)cc3)c3ccccc3c2=O)CC1 (centres undefined),17200 nM (active),
NC(=O)c1cccc2cn(-c3ccc([C@@H]4CCCNC4)cc3)nc12,inactive,
Cc1[nH]c2ccccc2c1CCNCc1ccc(/C=C/C(=O)NO)cc1,193 nM (active),
Cc1cc(Nc2nc(N[C@@H](C)c3ccc(F)cc3)c(C#N)cc2F)n[nH]1,inactive,
COc1cc(Nc2ncc(F)c(Nc3ccc4c(n3)N(COP(=O)(O)O)C(=O)C(C)(C)O4)n2)cc(OC)c1OC,inactive,
CC(C)c1nn(-c2c(Cl)cccc2Cl)c2nc(Cc3ccc(OCCO)cc3)[nH]c(=O)c12,30.6 nM (active),
CCCCc1oc2ccccc2c1C(=O)c1cc(I)c(OCCN(CC)CC)c(I)c1,79400 nM (active),
CCC(=O)N1CCN(c2ccc(-n3c(=O)ccc4cnc5ccc(-c6cnc7ccccc7c6)cc5c43)cc2C(F)(F)F)CC1,49.8 nM (active),
Cn1cc(-c2[nH]c3cc(NC(=O)[C@H](N)C4CCCCC4)cc4c3c2C=NNC4=O)cn1,432 nM (active),
CC(=O)O[C@H]1C(=O)[C@@]2(C)[C@H]([C@H](OC(=O)c3ccccc3)[C@]3(O)C[C@H](OC(=O)[C@H](O)[C@@H](NC(=O)c4ccccc4)c4ccccc4)C(C)=C1C3(C)C)[C@]1(OC(C)=O)CO[C@@H]1C[C@@H]2O,,4.91% [at 10.7 µM]
NC(=O)Nc1cc(-c2cccc(F)c2)sc1C(=O)NC1CCCNC1 (centres undefined),273 nM (active),
CC(C)n1nc(-c2cc3cc(O)ccc3[nH]2)c2c(N)ncnc21,6850 nM (active),
COCCOc1nc(-c2ccc(Cl)c(Cl)c2)n(-c2ccc(NC(=O)CCl)cc2)n1,12200 nM (active),
Cc1c(C)n(Cc2ccc(-c3ccccc3C(=O)O)cc2)c2ccc(C(=O)N[C@@H](C)c3ccc([N+](=O)[O-])cc3)cc12,inactive,
Cc1cnc(Nc2cccc(CN3CCOCC3)c2)nc1Nc1cccc(S(=O)(=O)NC(C)(C)C)c1,inactive,

Compound,Potency,"activity change, negative = viability loss"
O=c1c(-c2ccc(O)cc2)coc2cc(O)cc(O)c12,inactive,
FC(F)(F)c1ccc(/C=C/c2nc(COc3ccc(CCCCn4ccnn4)cc3)co2)cc1,19.3 nM (active),
Cc1csc(NC(=O)c2sc3nc4c(c(C(F)(F)F)c3c2N)CCC4)n1,769 nM (active),
Nc1nccc(Oc2ccc(NC(=O)c3c[nH]cc(-c4ccc(F)cc4)c3=O)cc2F)c1Cl,13700 nM (active),
Cc1cc(Nc2nc(N[C@@H](C)c3ncc(F)cn3)ncc2Cl)n[nH]1,inactive,
COc1cc2nccc(Oc3ccc(NC(=O)Nc4cc(C)on4)c(Cl)c3)c2cc1OC,inactive,
CN1CCN(Cc2ccc(NC(=O)Nc3ccc(Oc4cc(NC(=O)C5CC5)ncn4)cc3)cc2C(F)(F)F)CC1,7690 nM (active),
CN1C2CCC1CC(OC(=O)[C@H](CO)c1ccccc1)C2 (some centres undefined),inactive,
COC(C(=O)N1Cc2[nH]nc(NC(=O)c3ccc(N4CCN(C)CC4)cc3)c2C1)c1ccccc1 (centres undefined),inactive,
CO[C@@]12[C@H](COC(N)=O)C3=C(C(=O)C(C)=C(N)C3=O)N1C[C@@H]1N[C@@H]12,inactive,
O=C(c1ccc(/C=C/c2n[nH]c3ccccc23)cc1)N1CCNCC1,21700 nM (active),
CS(=O)(=O)c1ccc(C(=O)Nc2ccc(Cl)c(-c3ccccn3)c2)c(Cl)c1,inactive,
CC(C)Nc1cc(-c2c[nH]c(C(=O)N[C@H](CO)c3cccc(Cl)c3)c2)c(Cl)cn1,inactive,
CC(C)C[C@H](NC(=O)[C@H](CCc1ccccc1)NC(=O)CN1CCOCC1)C(=O)N[C@@H](Cc1ccccc1)C(=O)N[C@@H](CC(C)C)C(=O)[C@@]1(C)CO1,3430 nM (active),
O=C(c1ccc(F)c(F)c1Nc1ccc(I)cc1F)N1CC(O)([C@@H]2CCCCN2)C1,24300 nM (active),
CN(Cc1cnc2nc(N)nc(N)c2n1)c1ccc(C(=O)N[C@@H](CCC(=O)O)C(=O)O)cc1,109 nM (active),
CC[C@@]1(O)C(=O)OCc2c1cc1n(c2=O)Cc2cc3cc(O)ccc3nc2-1,385 nM (active),
